Bioassay records: PubChem BioAssay, National Center for Advancing Translational Sciences (NCATS)
LDHA inh = blocks human lactate dehydrogenase A | activity change, % (values are at about 110 or 230 µM) | P00338 | actives 0.15% (n = 480,000) | purified LDHA, NADH/diaphorase-resazurin fluorescence; stronger effect = lower value; in the data active = activity change below about -30%; inconclusive = mostly about -25% to -30%
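Human LDH5 at 2 nM final in Tris HCl pH 7.4 with 0.06 mM NADH and 0.2 mM pyruvate, reacted 5 minutes at room temperature. Remaining NADH coupled via diaphorase/resazurin; resorufin fluorescence read at 0 and 20 minutes, normalized to enzyme-free and DMSO wells.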
ALOX12 inh = ALOX12 (human) lipoxygenase inhibition | P18054 | purified 12hLO, xylenol orange hydroperoxide absorbance | Potency, µM (titrated, usually from 108 µM), hits mostly inhibitors | actives 1.1% (n = 580,000); active = well fitted inhibition curve with a large enough effect; inconclusive = small, poorly fitted or top-dose-only effect, or another doubt; inactive = no such curve, though single readings can be large or run the other way
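Hydroperoxide product was detected by ferrous iron/xylenol orange as the 573 to 405 nm absorbance ratio. Arachidonic acid at 40 uM (final) was turned over for 30 min at room temperature by 150 nM human 12hLO, pH 7.0 Hepes buffer, after 15 min compound preincubation.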
Chronic BCR inh = chronic active BCR signaling inhibition; Potency, µM (doses to about 46.1 µM), hits mostly inhibitors; ABC-DLBCL IkBa-CBG/CBR reporter, luminescence ratio, 4 h; actives 0.05% (n = 340,000); active = well fitted inhibition curve with a large enough effect in the signal ratio, with a control signal flat, not every such curve was filed as active; inconclusive = small, poorly fitted or top-dose-only effect, or effect the other way, or a change in a side signal; the % refers to the signal ratio
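Cell line TMD8 (human ABC DLBCL), stably expressing tet-inducible CBG68-IkBa fusion and CBR; IMDM/0.5% FBS; cpd up to 46 uM; dox induction, 4 h, 37C/5% CO2; dual luminescence; green/red ratio; MG132 control.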
KCNH2 3.1 block = KCNH2 3.1 (human) potassium channel inhibition; actives 0.95% (n = 340,000); activity change, % (tested at about 1.8 µM); U2OS KCNH2 3.1, thallium flux FluxOr; stronger effect = lower value;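 active = maximum activity change below -70%; inconclusive = maximum activity change from -70% to -50%; inactive = maximum activity change above -50%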;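 note: thallium influx rate constant from kinetic fluorescence after stimulation buffer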
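Kinetic fluorescence (2 min after stimulation buffer) measures Tl+ influx through KCNH2 3.1 expressed by viral transduction in U2OS cells; the rate constant is normalized against DMSO controls serving as positive and negative references.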
KCNH2 WT inh = KCNH2 (human, wildtype) channel inhibition | Q12809 | U2OS, BacMam KCNH2, thallium flux FluxOr; stronger effect = lower value | activity change, % at 1.84 µM | actives 0.37% (n = 340,000) | AID 720551;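 active = maximum activity change below -70%; inconclusive = maximum activity change between -70% and -50%; inactive = maximum activity change above -50%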
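U2OS cells transduced with wild-type KCNH2 virus are loaded with FluxOr dye for 45 min, and thallium flux is measured in kinetic reads before and after stimulation buffer. Rate constants are normalized to DMSO controls.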
ClpP mod = qHTS Assay for Activators of ClpP. purified B. subtilis ClpP, FRET peptide cleavage, 20 min. Potency, µM (series often up to 57.5 µM). actives 1.9% (n = 340,000). AID 651965, 2013. ATP-dependent Clp protease proteolytic subunit (Bacillus subtilis (strain 168)), P80244; active = well fitted falling curve with a large enough effect; inconclusive = small, poorly fitted or top-dose-only effect; inactive = no such curve, though single readings can be large or run the other way; note: the source files actives as falling curves though it sought activators and does not explain the sign; nearly all actives have a fitted effect of over 65% in size
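Purified B. subtilis ClpP, 10 microg/mL final in Tris/HCl pH8 with KCl, BSA, glycerol and Tween-20, cleaved an Abz/nitrotyrosine-quenched decapeptide. Fluorescence (ex 320, em 430) was read at 0 and 20 min at room temperature. Delta was normalized to 5.8 microM ADEP and DMSO/no-enzyme controls.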
A number is an active result; i = inactive; ? = inconclusive; nt = not tested or not shown; ! = a repeat was not active. A selection: hits, their analogues and other compounds. The true share with any hit is near 3%.

SMILES	LDHA inh	ALOX12 inh	Chronic BCR inh	KCNH2 3.1 block	KCNH2 WT inh	ClpP mod
CCc1cc(C(c2ccccc2OC)N2CCN(C)CC2)c(NC(=O)c2ccco2)s1 (centres undefined)	i	40µM	nt	nt	nt	nt
CCOCCCNC(=O)CN1C(=O)c2c(c3ccccc3n2C)C1c1ccc(OC)cc1 (centres undefined)	i	i	nt	nt	nt	31.6µM
Cc1ccc(C)c(NC(=O)Cn2c(=O)n(Cc3nc(C)no3)c(=O)c3cc4c(cc32)OCO4)c1	i	i	nt	nt	nt	?
Cc1ccc(S(=O)(=O)NC2(C(=O)O)CCCC2)cc1	i	?	nt	nt	i	35µM
Cc1c(C)n2c3c(=O)[nH]c(=O)n(C)c3nc2n1CCCN1CCN(C)CC1	i	i	nt	nt	nt	nt
CCOC(=O)C1CCN(S(=O)(=O)c2ccc(-c3nc4ccccc4s3)s2)CC1	i	?	?	i	i	25µM
CN(C)c1ccc(/C=C/c2ccnc3c(O)cccc23)cc1	i	nt	nt	nt	nt	i
O=C(NCC(c1cccs1)N1CCOCC1)c1cc(=O)c2cc(Br)ccc2o1 (centres undefined)	-31.2	i	nt	nt	nt	nt
Cc1ccc(-c2cc(C(=O)NC3CC3)c3ccccc3n2)o1	i	12.6µM	nt	nt	nt	nt
O=C(OCc1nc2ccccc2o1)c1cccc(F)c1	i	?	nt	nt	nt	nt
Cn1nc(C(=O)OCC(=O)N2CCc3ccccc32)c2ccccc2c1=O	i	i	?	i	i	i
CCN(CC)C(=O)CSc1nc2c(sc(=S)n2CC)c(=O)n1-c1ccccc1	i	i	i	i	i	i
Cc1cccc(NC(=O)CCN2CCN(C/C=C/c3ccccc3)CC2)c1	i	i	i	-91	i	i
CC1CCc2c(sc3ncnc(N4CCS(=O)CC4)c23)C1 (centres undefined)	i	?	nt	nt	nt	nt
CCCCCNc1nc(-c2ccccc2)nc(-n2ccnc2)n1	i	i	i	i	i	25.1µM
CCc1ccc(NC(=O)c2ccc3c(c2)c(C)c(C)n3Cc2ccccc2)cc1	i	i	nt	nt	nt	22µM
COc1ccccc1CN1CCN(Cc2ccc3ccccc3c2)CC1	i	?	?	i	i	i
O=C1C=C(NCCc2cc(Br)c(O)c(Br)c2)C(=O)c2ncccc21	i	35.5µM	nt	i	i	i
Cc1cccc(CN2CCN(Cc3cc(=O)oc4cc(C)ccc34)CC2)c1	i	?	nt	nt	nt	nt
Cc1ccc(S(=O)(=O)Nc2ccccc2C(=O)Nc2ccc(S(=O)(=O)Nc3nccc(C)n3)cc2)cc1	i	i	i	i	i	13µM
Cc1ccnc(NC(=S)N2CCN(c3cccc(C(F)(F)F)c3)CC2)c1	i	22µM	?	i	i	nt
Cc1nnc2sc(-c3ccncc3)nn12	i	i	i	i	i	i
O=C(/C=C/c1cccc(Cl)c1)c1ccc(O)cc1	i	?	nt	nt	nt	nt
O=C(c1ccc2c(c1)nc1n2CCCC1)N1CCN(c2ccccc2)CC1	i	i	nt	nt	nt	nt
Cc1ccc(S(=O)(=O)N/N=C/c2ccc(O)c(O)c2)cc1[N+](=O)[O-]	i	50µM	i	i	i	i
SMILES	LDHA inh	ALOX12 inh	Chronic BCR inh	KCNH2 3.1 block	KCNH2 WT inh	ClpP mod
COc1ccc(CCC(=O)Nc2cccc(-c3nnc4n3CCCC4)c2)cc1	nt	i	nt	nt	nt	nt
Nc1c(C(O)(C(F)(F)F)C(F)(F)F)ccc2ccccc12	i	i	?	i	i	28µM
Cc1noc(C)c1COC(=O)c1ccc(-c2nc3ccccc3s2)s1	i	i	i	i	i	20µM
NS(=O)(=O)c1ccc(CCNC(=O)Cn2c(-c3cccs3)cc3ccccc32)cc1	i	i	nt	nt	nt	35µM
CCCc1cc(=O)n(-c2nc3ccccc3s2)[nH]1	i	i	i	i	i	i
Cc1cc(=O)c(C(=O)N2CCN(S(=O)(=O)c3ccc4c(c3)CCC4)CC2)nn1-c1ccccc1F	i	i	nt	nt	nt	nt
CC1CCCCN1CCN(C)c1nc(-c2ccncc2)nc2c1cnn2C (centres undefined)	nt	i	nt	nt	nt	nt
FC(F)(F)c1nc(-c2cccs2)ncc1-c1nnnn1-c1ccc(Cl)cc1	i	i	i	i	i	35µM
COc1cc(/C=N/NC(=O)NC2CCCCC2)cc(OC)c1O	i	i	?	i	i	i
